Assay outcomes from PubChem BioAssay.
AmpC inh no detg: inhibitors of E. coli AmpC beta-lactamase without detergent. Potency, µM (titrated, usually from 57.1 µM), inactives show top-dose activity change, negative = inhibition, actives largely listed as inhibitors. AmpC nitrocefin hydrolysis, absorbance 480 nm, 0.0001% Triton. AID 485341. hit rate 0.52% among 330,000. P00811;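 note: plate controls were no compound for no effect and no enzyme for full effect; nearly all actives have a fitted effect of over 20% in size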
Target sequence (P00811 whole entry, looked up): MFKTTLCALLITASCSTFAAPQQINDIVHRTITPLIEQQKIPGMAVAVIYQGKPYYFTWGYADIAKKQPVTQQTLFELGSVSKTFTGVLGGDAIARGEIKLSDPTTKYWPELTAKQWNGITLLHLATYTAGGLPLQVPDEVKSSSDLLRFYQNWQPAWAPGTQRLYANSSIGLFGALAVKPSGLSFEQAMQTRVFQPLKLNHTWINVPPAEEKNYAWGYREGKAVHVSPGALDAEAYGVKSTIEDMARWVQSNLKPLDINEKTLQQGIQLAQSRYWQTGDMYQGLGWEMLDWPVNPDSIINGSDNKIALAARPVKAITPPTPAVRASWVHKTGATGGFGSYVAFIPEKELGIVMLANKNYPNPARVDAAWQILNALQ
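AmpC (5.3 nM in the dispensed reagent) in 20 mM phosphate pH 7.0 with 0.01% (detergent screen) or 0.0001% Triton X-100 was preincubated with compounds for 15 min at room temperature. Nitrocefin was then added from an 800 uM solution, and hydrolysis was followed at 480 nm.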
AMA1-RON2 inh: disrupts binding of P. falciparum AMA1 to RON2 | AlphaScreen AMA1-biotinylated RON2 peptide binding | Potency, µM (series often up to 58.2 µM), inactives show top-dose activity change, negative = inhibition, actives largely listed as inhibitors | hit rate 0.2% among 360,000 | AID 720542;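 note: 0% = vehicle wells and -100% = peptide control; nearly all actives have a fitted effect of over 45% in size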
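AMA1 (3D7) with his tag at 25 nM final met compounds first, then biotinylated RON2 peptide at 25 nM; detection used donor plus acceptor beads, 10 µg/mL apiece, read by AlphaScreen after 30 min at room temperature.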
LASV entry inh: inhibitors of Lassa virus binding or cell entry; Potency, µM (doses to about 37.9 µM), inactives show at the top dose activity change, negative = inhibition, usual class: inhibitors; Lassa virus pseudotype entry inhibition, cell reporter; hit rate 1.2% among 300,000; calls by dose curve; tested in HEK293 cells; note: nearly all actives have a fitted effect of over 50% in size
MARV entry inh: inhibitors of Marburg virus binding or cell entry; hit rate 1.8% among 300,000; Potency, µM (doses to about 37.8 µM), without a hit: top-dose activity change, negative = inhibition, actives largely listed as inhibitors; Marburg virus pseudotyped entry inhibition, cell reporter; AID 540276; calls by dose curve; tested in HEK293 cells
AmpC inh detg: inhibitors of E. coli AmpC beta-lactamase with detergent | P00811 | AmpC hydrolysis of nitrocefin, absorbance 480 nm, 0.01% Triton | Potency, µM (doses to about 114 µM), without a hit: top-dose activity change, negative = inhibition, usual class: inhibitors | hit rate 0.041% among 370,000;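 note: 0% = no-compound wells and -100% = no-enzyme wells; nearly all actives have a fitted effect of over 25% in size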
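20 mM phosphate pH 7.0 + 0.01% (detergent screen) or 0.0001% Triton X-100; 5.3 nM AmpC reagent; cpd preinc 15 min RT; nitrocefin (800 uM stock) to start; A480 q20 s × 4 min; Activity was normalised to no-enzyme and no-compound control wells.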
* = called active by the depositor; ! = not active in a repeat; [ ] = remark or other dose. Most compounds without a hit are left out; they make up all but 2.3% or so of the library. Unless noted, calls come from the whole dose curve; as a rule, active = well fitted curve in the direction sought with a large enough effect; inconclusive = small, poorly fitted or top-dose-only effect, or another doubt; inactive = no such curve, though single readings can be large; an effect the other way counts as inactive or inconclusive. Unless noted, % is set by controls: 0 for no effect and ±100 for the full control effect; potency is the fitted concentration of half-maximal effect.

Results for Cc1nc(N/N=C/c2ccc(O)cc2O)cc(N2CCOCC2)n1 ?
AmpC inh no detg: -32.8%; AMA1-RON2 inh: -0.3%; LASV entry inh: inconclusive; MARV entry inh: 2.82µM*; AmpC inh detg: -1.3%

Results for COc1ccc(CNC(=O)Cn2c(=O)cc(-c3ccccc3)c3c(C)nn(C)c32)cc1 ?
LASV entry inh: 7.5%[46.1 µM]; AmpC inh detg: 19.4%

How did O=C(CCSCc1ccc(Cl)cc1)N1CCN(c2ccccc2F)CC1 do in these assays?
LASV entry inh: -20.8%[46.1 µM]; AmpC inh detg: 9.3%

Results for CCOC(=O)c1c(CN(C)C)n(-c2ccccc2)c2cc(Br)c(OC)cc12 ?
AmpC inh no detg: 170.6%; AMA1-RON2 inh: inconclusive; LASV entry inh: inconclusive; MARV entry inh: 10µM*; AmpC inh detg: 3.2%

What do the screens show for `Cc1ccccc1C(=O)/C(C#N)=N/Nc1c(C)n(C)n(-c2ccccc2)c1=O`?
AmpC inh no detg: -10.5%; AMA1-RON2 inh: -2.0%; LASV entry inh: inconclusive; MARV entry inh: inconclusive; AmpC inh detg: inconclusive

Results for CN(C)CCNC(=O)/C(=C/c1ccc(-c2ccc(Cl)cc2)o1)NC(=O)c1ccccc1 ?
AmpC inh no detg: 151.8%; AMA1-RON2 inh: 4.5%; LASV entry inh: inconclusive; MARV entry inh: 11.6µM*; AmpC inh detg: 1.0%

Results for Nc1cccc2c1C(=O)N(C(=O)c1ccco1)C2=O ?
AmpC inh no detg: -6.5%; AMA1-RON2 inh: -0.4%; LASV entry inh: 16.3%[46.1 µM]; MARV entry inh: 3.4%[46.1 µM]; AmpC inh detg: -3.8%

What do the screens show for `COc1ccccc1NC(=O)CN(c1ccccc1)S(=O)(=O)c1ccccc1`?
AmpC inh no detg: -27.2%; AMA1-RON2 inh: 13.4%; AmpC inh detg: inconclusive

What do the screens show for `CC(C)N1C(=O)S/C(=C/c2ccc(Sc3nc4ccccc4[nH]3)o2)C1=O`?
AmpC inh no detg: -36.8%; AMA1-RON2 inh: -1.8%; LASV entry inh: inconclusive; MARV entry inh: inconclusive; AmpC inh detg: inconclusive

How did CC(NC(=O)C1CCCN(S(=O)(=O)c2cccs2)C1)c1ccccc1 (stereo not given) do in these assays?
AmpC inh no detg: 3.16µM*; AMA1-RON2 inh: 26.2%; AmpC inh detg: -2.7%

Results for S=C(NCc1ccc2[nH]c3c(c2c1)CCCC3)Nc1ccccc1 ?
AmpC inh no detg: inconclusive; AMA1-RON2 inh: 9.5%; LASV entry inh: -19.8%; MARV entry inh: -7.3%; AmpC inh detg: 0.8%

Results for CCN(CC)c1ccc2c(O)cc(=O)oc2c1 ?
AmpC inh no detg: 25.1µM*; AMA1-RON2 inh: 6.3%; LASV entry inh: 24.5%; MARV entry inh: 14.7%[46.1 µM]; AmpC inh detg: inconclusive

What do the screens show for `CC(=O)Nc1nc(C)c(-c2csc(Nc3cccc([N+](=O)[O-])c3)n2)s1`?
AmpC inh no detg: -54.1%; AMA1-RON2 inh: 5.7%; LASV entry inh: inconclusive; MARV entry inh: 14.1µM*; AmpC inh detg: -3.6%

Results for CCc1ccccc1NC(=O)CNC(=O)CCc1nc2sc3c(c2c(=O)[nH]1)CCCC3 ?
AmpC inh no detg: 31.6µM*; AMA1-RON2 inh: -18.3%; LASV entry inh: 2.9%[46.1 µM]; MARV entry inh: 0.4%; AmpC inh detg: inconclusive

How did CCSc1ncc(Cl)c(C(=O)Nc2nc3ccc(S(C)(=O)=O)cc3s2)n1 do in these assays?
LASV entry inh: -10.6%[46.1 µM]; MARV entry inh: inconclusive; AmpC inh detg: -3.2%

How did C=CC[C@@H]1C=CC(O/N=C(\C)CCC(=O)OC[C@H]2O[C@H](C#Cc3ccccc3)C=C[C@@H]2Oc2ccc(C)cc2)[C@@H](CO)O1 (stereo not given in full) do in these assays?
MARV entry inh: 29.4%[14.2 µM]

How did COc1ccc(NC(=O)C2CCN(S(=O)(=O)c3ccc4c(c3)CCCC(=O)N4)CC2)c(OC)c1 do in these assays?
LASV entry inh: -18.7%[46.1 µM]; AmpC inh detg: 0.4%

What do the screens show for `COc1ccc(NC(=O)CC2C(=O)N(C)C(=S)N2Cc2ccc3c(c2)OCO3)cc1` (stereo not given)?
AmpC inh no detg: -17.2%; AMA1-RON2 inh: -31.1%; LASV entry inh: -20.7%; MARV entry inh: 11.2µM*; AmpC inh detg: -18.0%

Results for CCCOc1ccc(N2C(=O)CC(SCCN)C2=O)cc1 (stereo not given) ?
AmpC inh no detg: -2.0%; AMA1-RON2 inh: 3.55µM*; LASV entry inh: -18.2%; MARV entry inh: -28.6%; AmpC inh detg: 4.1%

How did O=S(=O)(c1ccc(Cl)c(Cl)c1)c1snnc1-c1ccccc1 do in these assays?
AmpC inh no detg: -14.8%; AMA1-RON2 inh: -0.8%; LASV entry inh: 7.08µM*; MARV entry inh: 5.01µM*; AmpC inh detg: 3.8%

What do the screens show for `CCN(CC)Cc1cc(Nc2c3ccccc3nc3c4ccccc4n(C)c23)cc(CN(CC)CC)c1O`?
AMA1-RON2 inh: 11.2µM*; LASV entry inh: 11.2µM*; MARV entry inh: inconclusive

How did Cc1nc2ccccc2n1CCc1nc2c3ccccc3nc(SCc3ccc(C#N)cc3)n2n1 do in these assays?
LASV entry inh: 19.0%[46.1 µM]; AmpC inh detg: 11.9%

How did CCOC(=O)c1cc(C#N)c(N2CCNCC2)nc1C(F)(F)F do in these assays?
AmpC inh no detg: -6.5%; AMA1-RON2 inh: -4.1%; LASV entry inh: 13.4%[46.1 µM]; MARV entry inh: 13.1%[46.1 µM]; AmpC inh detg: 9.8%

How did CN1CCc2ccccc2Cc2[nH]c3ccccc3c2CC1 do in these assays?
AmpC inh no detg: -28.2%; AMA1-RON2 inh: -8.5%; LASV entry inh: -6.6%; MARV entry inh: 11.2µM*!; AmpC inh detg: 0.7%

How did O=c1[nH]c(=S)n(Cc2ccco2)c(O)c1C=NCc1cccs1 do in these assays?
AmpC inh no detg: 17.8µM*; AMA1-RON2 inh: 63.1%; LASV entry inh: 19.0%; MARV entry inh: 1.0%; AmpC inh detg: 2.3%

Results for COc1cc(C)c(C)cc1S(=O)(=O)Nc1cccc(-c2ccc(N3CCOCC3)nn2)c1 ?
LASV entry inh: -8.2%[46.1 µM]; AmpC inh detg: 9.3%

What do the screens show for `COc1ccccc1NS(=O)(=O)c1cccc(NC(=O)Nc2cccc(Cl)c2)c1`?
AmpC inh no detg: -21.8%; AMA1-RON2 inh: -28.4%; LASV entry inh: 12.6µM*; MARV entry inh: inconclusive; AmpC inh detg: -0.9%

What do the screens show for `COc1cccc(NC(=O)CC(C)S(=O)(=O)c2ccc3c(c2)NC(=O)CO3)c1` (stereo not given)?
LASV entry inh: 20.4%[46.1 µM]; AmpC inh detg: -7.3%

Results for COc1ccc(N=C2SCC(=O)N2CCc2ccc(OC)c(OC)c2)cc1 ?
AmpC inh no detg: -0.6%; AMA1-RON2 inh: -7.1%; AmpC inh detg: 4.2%

How did CC(C)Oc1cccc(C(=O)C2CCCN(C(=O)c3cc(C4CC4)[nH]n3)C2)c1 (stereo not given) do in these assays?
AmpC inh no detg: 32.0%; AMA1-RON2 inh: 1.3%; AmpC inh detg: -5.7%

What do the screens show for `COc1ccc(Nc2nc(N3CCCC3)nc(N3CCCC3)n2)c(OC)c1`?
AmpC inh no detg: 3.9%; AMA1-RON2 inh: -17.6%; LASV entry inh: -19.4%; MARV entry inh: 2.06µM*; AmpC inh detg: -4.7%

How did COc1ccccc1NS(=O)(=O)c1cccc(NC(=O)NCCCl)c1 do in these assays?
AmpC inh no detg: -4.8%; AMA1-RON2 inh: 4.5%; AmpC inh detg: -4.9%

How did O=C1OCCC=C1C(O)CCc1ccccc1 (stereo not given) do in these assays?
MARV entry inh: 22.0%[14.2 µM]

Results for C[C@@H]1CN(C2CCN(C(=O)c3ccccc3)CC2)C[C@H](C)O1 ?
MARV entry inh: 0.0%
